Most compounds without a hit are left out; they make up all but 6.1% or so of the library.
D1 PAM: Potentiators of Human D1 Dopamine Receptor: qHTS | 360,000 tested, 0.036% active | D(1A) dopamine receptor (Homo sapiens), P21728 | AID 504651, 2011 | HEK293 TREx D1 cells, calcium flux, dopamine EC20 potentiation | potentiation, % at 10 µM; in the data active = potentiation above about 30%
D1 ag: Allosteric Agonists of the Human D1 Dopamine Receptor: qHTS; 360,000 tested, 1% active; HEK293 T-REx D1 cells, calcium flux, agonist mode; activation, % at 2 µM; in the data active = activation above about 30%
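Inducible HEK293 T-REx D1 cells, force-coupled to calcium signalling, were plated at 4000 cells/well with tetracycline and held overnight at 30 C. After no-wash calcium dye loading, compound-evoked calcium rise over 180 s flagged agonists.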
D3 antag: qHTS of D3 Dopamine Receptor Antagonist: qHTS; 360,000 tested, 2.5% active; max response, negative = inhibition, %; D3R cells, DiscoveRx beta-arrestin luminescence, antagonist mode; active compounds read low; D(3) dopamine receptor (Homo sapiens), P35462; in the data active = max response below about -50%; inconclusive = no clear call, values can overlap the other calls
Target sequence (P35462 whole entry, looked up): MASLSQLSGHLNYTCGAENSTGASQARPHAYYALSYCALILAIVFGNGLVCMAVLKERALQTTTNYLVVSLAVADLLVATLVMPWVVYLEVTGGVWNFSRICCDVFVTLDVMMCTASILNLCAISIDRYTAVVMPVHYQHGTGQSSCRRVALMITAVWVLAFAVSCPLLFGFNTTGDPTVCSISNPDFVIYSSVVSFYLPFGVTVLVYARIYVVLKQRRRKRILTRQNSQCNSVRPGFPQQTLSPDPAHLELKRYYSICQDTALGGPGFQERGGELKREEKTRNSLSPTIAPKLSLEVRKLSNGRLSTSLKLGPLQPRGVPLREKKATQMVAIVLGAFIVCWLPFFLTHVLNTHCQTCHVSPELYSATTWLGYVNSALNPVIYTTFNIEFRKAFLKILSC
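Cells plated overnight at 1500 cells/well, then exposed to library compounds with dopamine controls for 90 minutes at 37 degrees C. DiscoveRx reagent added for 30–60 minutes at room temperature; luminescence read, quantitative HTS format.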
D3 ag: qHTS of D3 Dopamine Receptor Agonist: qHTS; max activation, %; 410,000 tested, 0.58% active; D3R DiscoveRx beta-arrestin cells, luminescence, 90 min; D(3) dopamine receptor (Homo sapiens), P35462; in the data active = max activation above about 30%
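Agonist mode: compounds and dopamine controls were applied to plated cells for 90 min at 37 degrees C after an overnight attachment at 1500 cells/well. Luminescent read-out followed 30 - 60 minutes at room temperature with DiscoveRx detection reagent.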
D1 antag: Antagonist of Human D 1 Dopamine Receptor: qHTS; HEK293 TREx D1 cells, calcium flux, dopamine EC80; active compounds read low; AID 504652, 2011; activity change, negative = inhibition, % at 10 µM; 360,000 tested, 3.2% active; in the data active = activity change below about -30%
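Tetracycline-induced HEK293 Trex D1 cells, force-coupled to calcium, dye-loaded; compounds added and read 180 s, then EC80 dopamine added and calcium flux tracked kinetically another 180 s.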
Of the large screens only hits and unclear results are named; the others gave an inactive call; ! = not confirmed by another sample.

COc1ccccc1NC(=O)CCNS(=O)(=O)c1ccc2c(c1)CCCC(=O)N2	none (no result: D3 antag)
CCOC(=O)C1=C(C)OC(N)=C(C#N)C1c1ccc(O)c(OC)c1 (stereo unspecified)	D3 antag -62.1
C#CCNC(=O)C1=C[C@H](c2ccc(C(F)(F)F)cc2)[C@@H](CCCO)[C@H](OCC)O1	D3 ag 34
COc1ccc(C(NC(=O)C2CCN(CCCOc3ccccc3)CC2)c2ccccn2)cc1 (stereo unspecified)	D3 antag -109.5 (no result: D1 PAM, D1 ag, D1 antag)
O=C(Nc1cc(C(F)(F)F)ccc1Cl)c1cc(S(=O)(=O)NCc2ccccc2)ccc1F	D1 antag -71 (no result: D3 antag)
O=C(CCn1c(=O)c2cccn2c2cccnc21)N1CCN(c2ccccc2F)CC1	none (no result: D3 antag)
Cc1nc(-c2ccccc2)sc1C(=O)CSc1ccc(Cl)cc1	none
COc1cc(C=O)ccc1OCCCOc1ccccc1C(=O)O	D3 antag -55
CC1CN(C(=O)CSc2nnc(-c3cccs3)n2N)CC(C)O1 (stereo unspecified)	D1 antag -34.3
COc1ccc(OC)c(-c2cc(C(=O)Nc3ccc(C)c(C)c3)no2)c1	none (no result: D3 antag)
CC1CCCN(S(=O)(=O)c2cc(C(=O)NCc3ccccc3Cl)n(C)c2)C1 (stereo unspecified)	none (no result: D3 antag)
Cc1ccc(NS(=O)(=O)c2ccc3c(c2)OCCCO3)cc1S(=O)(=O)N1CCOCC1	D1 antag -35
N#C/C(N=Nc1ccccc1O)=N\Nc1ccccc1O	D1 ag 36, D1 antag -59
Cc1cc(C)c2c(CC(=O)N(Cc3ccc(Cl)cc3)Cc3ccco3)coc2c1	D1 ag 38 (no result: D3 antag)
O=C(COc1ccc(C(=O)c2ccccc2)cc1)NC1CCCCCC1	none
Nc1sc(-c2ccccc2)cc1C(=O)N1CCNCC1	D3 antag -54.1 (no result: D1 PAM, D1 ag, D1 antag)
CCC(=O)N1CCc2cc(S(=O)(=O)NCCC(=O)Nc3ccc(C)cc3C)ccc21	none (no result: D3 antag)
O=C(CCCc1ccccc1)Nc1cccc([N+](=O)[O-])c1	D1 antag -37
CCN(CC)C(=O)C1CCN(S(=O)(=O)c2ccc3oc4ccccc4c3c2)CC1	D1 antag -36
COc1ccccc1CNC(=O)Cn1ncn2c(cc3sccc32)c1=O	none (no result: D3 antag)
O=C(c1cccs1)N1CCc2c([nH]c3ccccc23)C1c1ccc(Cl)cc1 (stereo unspecified)	D3 antag -53
O=C(CSc1nnc(Cc2cccs2)n1C1CCCCC1)N1CCN(C(=O)c2ccco2)CC1	D3 antag -62
CC(C)c1ccc(NC(=O)CN2C(=O)COc3ccc(S(=O)(=O)N4CCCCC4)cc32)cc1	none (no result: D3 antag)
CCN(CC)CCOC(=O)C(Cc1ccco1)Cc1cccc2ccccc12 (stereo unspecified)	D3 antag inconclusive (no result: D1 PAM, D1 ag, D1 antag)
CC(C)Oc1ccc(CNC(=O)c2ccc3c(c2)N(C)CCS3)cc1	D3 antag -74
O=C(Cn1ccn(-c2ccc(F)cc2)c(=O)c1=O)NCCc1ccccc1	none (no result: D3 antag)
C[C@]12CC[C@@H]3c4ccc(O)cc4CC[C@H]3[C@@H]1CC[C@@H]2OC(=O)CCC1CCCC1	D3 ag 45! (no result: D1 PAM, D1 ag, D1 antag)
Cc1ccc(C(=O)N/C(=C\c2cccc([N+](=O)[O-])c2)C(=O)NC(Cc2ccccc2)C(=O)O)cc1 (stereo unspecified)	none
CCc1sc(Nc2ccc(Cl)cc2)nc1-c1cc2cccc(OC)c2oc1=O	none (no result: D3 antag)
CCOc1ccc(CCNC(=O)c2cccc(-n3cnnn3)c2)cc1OCC	D1 antag -31
CC1CC(C)CN(CC(O)COCc2ccccc2F)C1 (stereo unspecified)	none
COc1ccccc1N1CCN(CC(C)N(C(=O)C2CCCCC2)c2ccccn2)CC1 (stereo unspecified)	D3 antag -70
O=C(CCN1C(=O)c2ccccc2C1=O)NCc1ccco1	none
O=C(NC(=S)Nc1ccc(F)c(Cl)c1)C1CC1	none
COC(Cn1c2c(c3cc(C)ccc31)CCCC2NCc1ccccc1)OC (stereo unspecified)	D3 antag -76
O=C(CN1c2ccccc2Sc2ccccc21)NNC(=O)Nc1ccc(Cl)cc1	D1 antag -36
O=S(=O)(c1ccc2c(c1)OCCO2)N1CCN(S(=O)(=O)c2cccs2)CC1	none (no result: D3 antag, D3 ag)
Fc1ccc(N2CCN(c3nc(CN4CCOCC4)nc4scc(-c5ccccc5)c34)CC2)cc1	D1 antag -45.9
Cc1cccc(-c2nnc(C3CCN(S(=O)(=O)c4cccc(Cl)c4)CC3)o2)c1	none (no result: D3 antag)
CCCCCSc1nnc2c(n1)OC(C)N(C(C)=O)c1ccccc1-2 (stereo unspecified)	D3 antag -68 (no result: D1 PAM)
CCN1C(=O)/C(=C/c2ccc(N3CCCC3)cc2)NC1=S	D1 ag 242, D1 antag -52
c1ccc(CN2C3=NCCCN3c3ccccc32)cc1	none
O=C(N/C(=C\c1cccnc1)C(=O)N1CCC(O)CC1)c1ccccc1	none
Cc1ccccc1C(=O)N1CC/C(=N\OS(=O)(=O)O)c2ccc(Cl)cc21	none (no result: D1 PAM, D1 ag, D3 antag, D1 antag)
O=S(=O)(CCNCCc1ccccc1)NC1CCCCC1	D3 antag -84 (no result: D1 PAM, D1 ag, D1 antag)
CN(C)CCCN(C(=O)c1ccc(S(=O)(=O)N2CCc3ccccc32)cc1)c1nc2c(Cl)cccc2s1	none
COc1ccccc1N1CCN(CCN(C(=O)c2ccc(F)cc2)c2ccccn2)CC1	D3 antag -116
CCOC(=O)C1CCCN(C(=O)/C=C/c2ccccc2[N+](=O)[O-])C1 (stereo unspecified)	none
CCC(=O)N1CCc2cc(Br)cc(S(=O)(=O)CCC(=O)NCc3ccccc3)c21	none (no result: D3 antag)
CC1(C)C=C(c2ccc(C=O)s2)CC(C)(C)N1C=O	D1 antag -31
Cc1ccc(-c2cn3cccc(C)c3n2)cc1	none
CC1=C(c2ccc(C(C)C)cc2)S(=O)(=O)NC1=NCc1ccccc1Br	none (no result: D3 antag)
COc1ccc(CN(Cc2ccco2)c2cnc(S(C)(=O)=O)nc2C(=O)Nc2ccc(C)c(Cl)c2)cc1	none (no result: D3 antag)
Cc1cc2c(cc1C)NC(CC(=O)Nc1ccccc1SC(F)(F)F)C(=O)N2 (stereo unspecified)	none (no result: D3 antag)
CCOC(=O)C1(CC2CC2)CCN(Cc2ccc(O)c(Cl)c2)CC1	none (no result: D3 antag, D3 ag)
CN1CCc2ccccc2Cc2[nH]c3ccccc3c2CC1	D3 antag -110, D1 antag -107
COc1ccc(OC)c(C=C2CCc3ccccc3C2=O)c1	none (no result: D1 PAM, D1 ag, D1 antag)
Cc1ccc(N/N=C(\C#N)C(=O)c2ccsc2)cc1	D1 antag -46.6
COc1ccc(NC(C)=O)cc1NC(=O)CCn1c(=O)sc2ccccc21	none

Source: PubChem (National Center for Advancing Translational Sciences (NCATS))
